According to PubChem BioAssay (NCI):
Values joined by “and” are separate entries in the source; they are usually repeats but may differ in a detail not shown here. Equal values may be shown once. About 79,000 compounds went through this panel and 15% of them were active in at least one assay; those are over-represented in the sample as a whole. Active and inactive are the calls of the source. Rule as the data show it: active = growth inhibition above about 70%; inactive = the rest.

test: NCI Yeast Anticancer Drug Screen. Data for the sgs1 mgt1 strain (AID 161);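 also: 0% = growth of cultures given vehicle only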; details: S. cerevisiae sgs1 mgt1 strain, active compounds read high; at 50.0 µM unless noted
In short: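 Percent growth inhibition was derived by comparing compound-exposed mutant yeast with vehicle-exposed cultures. The strain carries alterations in DNA damage repair.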

SMILES	growth inhibition
CC(=O)[C@@]1(O)CC[C@H]2[C@@H]3CC[C@@H]4C[C@H](O)CC[C@]4(C)[C@H]3[C@H](O)C[C@@]21C	8% (inactive)
COc1ccc(C2CC(=O)N(c3ncccn3)C(=O)C2)cc1	10% (inactive)
CC1(C)CC2(Nc3ccccc3N2)C2=C(O1)C(=O)OC2	-18.7% (inactive)
C[n+]1cccc(C#N)c1	-0.95% (inactive) and 0.4% (inactive)
CCCc1cc(Cl)ccc1OCC(=O)O	14.1% (inactive)
C1CSCCSS[C@@H]2CCCCC2SC1 (stereo partly specified)	-0.55% (inactive)
Cn1cc(C(=O)c2ccccc2)cc(C(=O)c2ccccc2)c1=O	-6.05% (inactive)
NC(=O)C1CC2(c3ccccn3)c3ccccc3C1c1ccccc12 (stereo unspecified)	10.4% (inactive)
O=S(=O)(Cc1nc2ccccc2[nH]1)Cc1nc2ccccc2[nH]1	14.8% (inactive)
N#Cc1cccc2c1Nc1ccccc1S2	-10.7% (inactive)
CSc1nc(NC2OC(COC(C)=O)C(OC(C)=O)C(OC(C)=O)C2OC(C)=O)c(N=CC=Nc2c(NC3OC(COC(C)=O)C(OC(C)=O)C(OC(C)=O)C3OC(C)=O)nc(SC)[nH]c2=O)c(=O)[nH]1 (stereo unspecified)	-13.8% (inactive)
NCCCc1nonc1C(=O)O	-3.85% (inactive)
C[N+]1(Cc2csc(-c3ccc(Cl)cc3)n2)CCOCC1	10.5% (inactive)
COC(=O)c1ccccc1CC1Cc2ccc3c(c2C1=O)CCCC3 (stereo unspecified)	-13.3% (inactive)
O=C(O)C[N-]CC(=O)O.OO.[O]=[V]	-1.7% (inactive)
N#Cc1nc(C2CC2)oc1N	-22.9% (inactive)
